The values that follow come from PubChem BioAssay (Tox21).

Each structure is given as a SMILES string. Where “and” joins values, the source holds several entries; their conditions need not be identical. Identical values can stand only once. Unmarked numbers belong to inactive results. Results filed as inconclusive are left out. Calls of active or inactive are those of the source. Unless noted, the call rests on the fitted dose curve; in most records, active means well fitted curve in the direction sought with a large enough effect in the repeat runs; inconclusive means weak or mixed curves; inactive means no such curve, though single readings can be large; an effect the other way counts as inactive or inconclusive.

Test [1] can be described thus: Human pregnane X receptor (PXR) small molecule agonists, qHTS cell viability counter screen (AID 1346977). Further: on the % scale 0 is the no-effect control and ±100 the full control effect; nearly all actives have a fitted effect of over 50% in size. The procedure, abridged: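 HepG2 cells stably carrying the PXR-Luc reporter are cultured with 5% charcoal-stripped FBS and treated with compounds for 24hr. CellTiter-Fluor is added at 23hr and fluorescence is read after 1hr.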
In general terms: In qHTS, concentration-response curves come from the screen itself.

Test [2] can be described thus: Caspase-3/7 induction in HepG2 cells by small molecules, qHTS assay (AID 1346978). Further: on the % scale 0 is the no-effect control and ±100 the full control effect; nearly all actives have a fitted effect of over 15% in size. In a few lines:
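Caspase-3/7 induction was measured by Caspase-Glo 3/7 luminescence (30 min, room temperature) after a 17 hr compound exposure of wild-type HepG2 cells seeded at 2,000 per well and pre-incubated 5 hr.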

Test [3] can be described thus: Caspase-3/7 induction in CHO-K1 cells by small molecules, qHTS assay (AID 1346980). Further: on the % scale 0 is the no-effect control and ±100 the full control effect; nearly all actives have a fitted effect of over 15% in size. In a few lines: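 Luminescent Caspase-Glo 3/7 read (30min, room temperature) quantified apoptosis induction. Cells were wild-type CHO-K1, treated with compound for 17hr at 37 C and 5% CO2.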
Test [4] is described as follows: Caspase-3/7 induction in HepG2 cells by small molecules, qHTS cell viability counter screen (AID 1346981). Further: series mostly up to about 92 µM; on the % scale 0 is the no-effect control and ±100 the full control effect; nearly all actives have a fitted effect of over 30% in size. The procedure, abridged:
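Fluorescence read-out of live-cell protease activity (CellTiter-Fluor) after 1 hr with reagent. This was measured in the same wells as the caspase-3/7 luminescence, on HepG2 cells exposed to DMSO-dissolved compounds for 16 hr at 37 C.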

In test [5] the target is Nuclear receptor subfamily 1 group I member 2 (Homo sapiens) (UniProt O75469). As to the kind of experiment: Human pregnane X receptor (PXR) small molecule agonists, qHTS assay (AID 1346982). Further: nearly all actives have a fitted effect of over 35% in size. Further: potency means the concentration at half of the fitted maximal effect. On activation: on the % scale 0 is the no-effect control and ±100 the full control effect. The procedure, abridged: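 HepG2 PXR-Luc reporter line, 5% charcoal-stripped FBS; 5 hr pre-incubation, compound (DMSO) 24 hr at 37 C/5% CO2; ONE-Glo 30 min RT; luminescence read-out.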
Sequence of Nuclear receptor subfamily 1 group I member 2 (Homo sapiens) (O75469 whole entry, looked up): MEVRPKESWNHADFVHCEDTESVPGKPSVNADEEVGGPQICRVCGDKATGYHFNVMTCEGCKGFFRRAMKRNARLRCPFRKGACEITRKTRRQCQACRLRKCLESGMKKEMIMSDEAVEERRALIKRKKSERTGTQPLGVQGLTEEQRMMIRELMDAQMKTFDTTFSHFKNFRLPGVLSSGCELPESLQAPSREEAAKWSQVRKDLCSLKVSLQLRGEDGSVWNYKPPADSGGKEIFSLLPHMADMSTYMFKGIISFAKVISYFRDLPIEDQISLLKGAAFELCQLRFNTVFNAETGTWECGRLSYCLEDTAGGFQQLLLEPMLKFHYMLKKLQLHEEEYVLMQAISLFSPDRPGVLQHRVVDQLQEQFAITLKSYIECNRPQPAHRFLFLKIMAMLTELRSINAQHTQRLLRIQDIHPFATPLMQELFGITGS

The target in test [6] is Acetylcholinesterase (Homo sapiens) (UniProt P22303). As to the kind of experiment: Acetylcholinesterase (AChE) small molecule antagonists: colormetric cell-based qHTS assay (AID 1347395; calls by dose curve; further: on the % scale 0 is the no-effect control and ±100 the full control effect; nearly all actives have a fitted effect of over 30% in size). In a few lines: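 Quantitative HTS in attached SH-SY5Y cells: 30 min compound exposure, then 90 min with acetylthiocholine and DTNB at 37 C; colour from thiocholine reports AChE activity.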
Sequence of Acetylcholinesterase (Homo sapiens) (P22303 whole entry, looked up): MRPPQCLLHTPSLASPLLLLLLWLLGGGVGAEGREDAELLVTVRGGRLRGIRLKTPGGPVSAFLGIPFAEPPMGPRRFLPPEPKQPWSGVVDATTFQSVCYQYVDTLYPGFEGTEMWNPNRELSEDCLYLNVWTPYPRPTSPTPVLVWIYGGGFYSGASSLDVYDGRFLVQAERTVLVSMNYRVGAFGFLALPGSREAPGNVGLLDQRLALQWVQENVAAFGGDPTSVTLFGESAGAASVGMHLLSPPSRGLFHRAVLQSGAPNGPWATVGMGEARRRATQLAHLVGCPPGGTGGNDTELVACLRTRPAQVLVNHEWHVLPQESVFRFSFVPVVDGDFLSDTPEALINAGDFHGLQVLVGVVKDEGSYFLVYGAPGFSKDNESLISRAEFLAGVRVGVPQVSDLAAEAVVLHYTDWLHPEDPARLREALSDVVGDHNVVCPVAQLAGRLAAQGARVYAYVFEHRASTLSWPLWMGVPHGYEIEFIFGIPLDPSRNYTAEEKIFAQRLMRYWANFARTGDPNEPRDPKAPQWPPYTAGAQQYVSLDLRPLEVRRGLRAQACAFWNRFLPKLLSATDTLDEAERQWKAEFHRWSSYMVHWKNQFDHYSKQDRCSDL

The target is the same in test [7]. As to the kind of experiment: Acetylcholinesterase (AChE) small molecule antagonists: enzyme-based qHTS assay (AID 1347397; calls by dose curve; further: on the % scale 0 is the no-effect control and ±100 the full control effect; nearly all actives have a fitted effect of over 55% in size). The note with it: Potency: AChE enzyme activity inhibition. In a few lines:
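Colorimetric DTNB readout of acetylthiocholine hydrolysis, 10 min at room temperature, after 30 min room-temperature exposure of 50 mU/mL recombinant human enzyme to compound; DMSO vehicle control.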

Test [8] has the same target. The test is described as follows: Acetylcholinesterase (AChE) small molecule antagonists: fluorescence cell-based qHTS assay (AID 1347398; calls by dose curve; further: on the % scale 0 is the no-effect control and ±100 the full control effect; nearly all actives have a fitted effect of over 50% in size). The note with it: Potency: AChE activity. The procedure, abridged: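 Cellular AChE activity read as thiocholine from acetylthiocholine hydrolysis, detected by Thiolite Green fluorescence at 490/520 nm after 40 min at room temperature. Compounds were pre-incubated 30 min at 37 C on adherent SH-SY5Y cells.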

Test [9] has the same target. As to the kind of experiment: Acetylcholinesterase (AChE) small molecule antagonists: enzyme-based qHTS assay with human liver microsomes (AID 1347399; calls by dose curve; further: on the % scale 0 is the no-effect control and ±100 the full control effect; nearly all actives have a fitted effect of over 60% in size). The settings on record: Potency: qHTS inhibition. The procedure, abridged: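 Recombinant human AChE (50 mU/mL in the enzyme mix) and human liver microsomes (0.25 mg/mL final) were preincubated with compound and NADPH (0.25 mg/mL final) for 30 min at 37 C. Acetylthiocholine/DTNB was then added; thiocholine was read colorimetrically after 10 min at room temperature.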

Test [10] has as its target Cytochrome P450 2D6 (Homo sapiens) (UniProt P10635). As to the kind of experiment: Cytochrome P450 Family 2 Subfamily D Member 6 (CYP2D6) small molecule antagonists: luciferase reporter qHTS assay (AID 1671196). Further: nearly all actives have a fitted effect of over 50% in size. Further: potency means the concentration at half of the fitted maximal effect. The procedure, abridged:
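Luminogenic proluciferin substrate, CYP2D6 enzyme; 10 min RT preincubation with compound, NADPH regeneration system added, 1 h RT. Stop/detection reagent, 20 min RT, luminescence read (RLU). Signal proportional to CYP activity.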
On the technique in general: A reporter such as luciferase makes a cellular process visible.

The target in test [11] is Cytochrome P450 2C19 (Homo sapiens) (UniProt P33261). As to the kind of experiment: Cytochrome P450 Family 2 Subfamily C Member 19 (CYP2C19) small molecule antagonists: luciferase reporter qHTS assay (AID 1671197). Further: nearly all actives have a fitted effect of over 65% in size. Further: potency means the concentration at half of the fitted maximal effect. The procedure, abridged:
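P450-Glo CYP2C19 system: enzyme-substrate mix with compound 10 min at room temperature, then NADPH regeneration solution, 1 h at 37C. Proluciferin-to-luciferin conversion detected by luminescence after 20 min with detection reagent; ketoconazole as positive control.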

The target of test [12] is Cytochrome P450 2C9 (Homo sapiens) (UniProt P11712). The test is described as follows: Cytochrome P450 Family 2 Subfamily C Member 9 (CYP2C9) small molecule antagonists: luciferase reporter qHTS assay (AID 1671198). Further: nearly all actives have a fitted effect of over 50% in size. Further: potency means the concentration at half of the fitted maximal effect. The procedure, abridged: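 Enzyme-substrate mix preincubated with compound 10 min at room temperature; reaction started with NADPH regeneration solution, 1 h 37C. Luminescent luciferin product read after 20 min detection reagent.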
Sequence of Cytochrome P450 2C9 (Homo sapiens) (P11712 whole entry, looked up): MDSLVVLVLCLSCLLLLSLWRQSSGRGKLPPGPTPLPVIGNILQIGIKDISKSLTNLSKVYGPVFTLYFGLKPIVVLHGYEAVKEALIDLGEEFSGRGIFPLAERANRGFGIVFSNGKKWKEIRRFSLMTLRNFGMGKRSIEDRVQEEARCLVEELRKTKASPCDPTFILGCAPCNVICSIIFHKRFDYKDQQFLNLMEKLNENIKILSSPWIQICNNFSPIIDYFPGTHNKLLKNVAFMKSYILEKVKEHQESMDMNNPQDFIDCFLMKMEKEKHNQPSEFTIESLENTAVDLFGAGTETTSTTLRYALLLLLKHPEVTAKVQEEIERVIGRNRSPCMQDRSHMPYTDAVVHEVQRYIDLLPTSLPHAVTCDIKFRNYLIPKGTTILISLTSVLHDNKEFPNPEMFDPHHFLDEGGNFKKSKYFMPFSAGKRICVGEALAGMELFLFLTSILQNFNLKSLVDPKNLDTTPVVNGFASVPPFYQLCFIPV

The target of test [13] is Voltage-gated inwardly rectifying potassium channel KCNH2 (Homo sapiens) (UniProt Q12809). The test is described as follows: Human Ether-a-go-go-Related Gene (hERG) channel small molecule antagonists: fluorescence cell-based qHTS assay (AID 1671200). Further: nearly all actives have a fitted effect of over 50% in size. Further: potency means the concentration at half of the fitted maximal effect. In a few lines: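 First, 1000 cells per well are seeded and cultured overnight at 37 C. Next, FluxOR II dye is loaded for 1 h at room temperature, protected from light. After 10 more minutes, stimulus is added and fluorescence is read.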
Sequence of Voltage-gated inwardly rectifying potassium channel KCNH2 (Homo sapiens) (Q12809 whole entry, looked up): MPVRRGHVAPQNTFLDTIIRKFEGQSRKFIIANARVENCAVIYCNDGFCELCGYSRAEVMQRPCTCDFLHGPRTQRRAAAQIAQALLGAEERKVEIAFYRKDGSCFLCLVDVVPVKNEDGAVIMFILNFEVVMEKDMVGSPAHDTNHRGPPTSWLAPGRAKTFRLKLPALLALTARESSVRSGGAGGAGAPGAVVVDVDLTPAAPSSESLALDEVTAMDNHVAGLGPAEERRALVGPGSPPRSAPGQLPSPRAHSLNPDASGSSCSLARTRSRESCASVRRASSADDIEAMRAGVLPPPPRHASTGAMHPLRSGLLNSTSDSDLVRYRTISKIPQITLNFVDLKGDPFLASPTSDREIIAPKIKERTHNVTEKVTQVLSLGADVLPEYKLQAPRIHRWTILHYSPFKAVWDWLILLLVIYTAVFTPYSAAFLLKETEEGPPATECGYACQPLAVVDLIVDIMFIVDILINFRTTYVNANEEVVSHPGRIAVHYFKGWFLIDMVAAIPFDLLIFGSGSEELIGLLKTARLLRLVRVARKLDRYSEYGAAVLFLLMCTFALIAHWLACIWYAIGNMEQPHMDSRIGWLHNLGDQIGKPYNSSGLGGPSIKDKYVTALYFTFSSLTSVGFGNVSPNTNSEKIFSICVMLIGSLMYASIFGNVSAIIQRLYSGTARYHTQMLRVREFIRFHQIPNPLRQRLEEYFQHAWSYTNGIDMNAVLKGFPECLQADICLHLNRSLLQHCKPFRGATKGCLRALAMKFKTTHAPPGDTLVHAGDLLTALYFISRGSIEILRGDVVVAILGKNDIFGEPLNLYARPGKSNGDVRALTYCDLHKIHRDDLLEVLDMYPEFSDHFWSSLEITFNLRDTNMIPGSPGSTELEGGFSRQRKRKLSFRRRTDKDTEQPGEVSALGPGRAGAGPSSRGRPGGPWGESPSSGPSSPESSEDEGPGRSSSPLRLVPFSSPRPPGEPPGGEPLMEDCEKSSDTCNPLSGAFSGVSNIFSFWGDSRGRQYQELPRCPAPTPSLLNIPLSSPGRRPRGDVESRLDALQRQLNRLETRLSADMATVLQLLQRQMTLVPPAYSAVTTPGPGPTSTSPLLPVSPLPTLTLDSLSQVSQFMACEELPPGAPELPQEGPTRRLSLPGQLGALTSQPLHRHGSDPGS
In general terms: The hERG channel carries a current that helps repolarise heart muscle cells.

The target of test [14] is Nuclear receptor subfamily 1 group I member 2 (Rattus norvegicus) (UniProt Q9R1A7). The test is described as follows: Rat pregnane X receptor (rPXR) activation by small molecules, qHTS assay (AID 1346983). Further: on the % scale 0 is the no-effect control and ±100 the full control effect; nearly all actives have a fitted effect of over 20% in size. The settings on record: rPXR luciferase reporter cells, One-Glo luminescence, 24 h; stronger effect = higher value. The procedure, abridged:
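Luminescent readout (One-Glo luciferase, 30 min room temperature) followed 24 hr compound treatment at 37 C of rPXR cells plated 2,000 per well and preincubated 5hr; qHTS format with compounds delivered in DMSO.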

In test [15] the target is Nuclear receptor subfamily 1 group I member 2 (Homo sapiens) (UniProt O75469). The test is described as follows: CYP3A4 induction through human pregnane X receptor (PXR) by small molecules, qHTS assay (AID 1346984). Further: potency means the concentration at half of the fitted maximal effect; nearly all actives have a fitted effect of over 40% in size. The procedure, abridged:
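HepG2-derived DPX-2 line carrying PXR plus a CYP3A4-promoter luciferase reporter; cells plated 5 hr, compound-exposed 24 hr at 37C. CYP3A4 activity probed with 3uM (final) Luciferin-IPA for 3hr, then luciferase read after One-Glo.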

For test [16] the target is unchanged. The test is described as follows: Human pregnane X receptor (PXR) activation by small molecules, qHTS assay (AID 1346985). Further: on the % scale 0 is the no-effect control and ±100 the full control effect; nearly all actives have a fitted effect of over 40% in size. The procedure, abridged:
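DPX-2 cells (HepG2 co-transfected with a PXR response element and a CYP3A4-promoter luciferase construct) were seeded at 2,000 per well, rested 5 hr at 37C, then exposed to DMSO-dissolved compounds for 24 hr. Activation was read as luciferase luminescence.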

Test [17] concerns the target Cytochrome P450 1A2 (Homo sapiens) (UniProt P05177). As to the kind of experiment: Cytochrome P450 Family 1 Subfamily A Member 2 (CYP1A2) small molecule antagonists: luciferase reporter qHTS assay (AID 1671199). Further: nearly all actives have a fitted effect of over 50% in size. Further: potency means the concentration at half of the fitted maximal effect. In a few lines:
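Luminescence readout (relative luminescence units) after luciferin detection reagent, 20 min RT. Preceded by 1 h room-temperature CYP1A2 reaction with NADPH regeneration solution following 10 min compound preincubation with enzyme and proluciferin substrate. Furafylline positive control.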

For test [18], the target named is Cytochrome P450 3A4 (Homo sapiens) (UniProt P08684). The test is described as follows: Cytochrome P450 Family 3 Subfamily A Member 4 (CYP3A4) small molecule antagonists: luciferase reporter qHTS assay (AID 1671201). Further: nearly all actives have a fitted effect of over 50% in size. Further: potency means the concentration at half of the fitted maximal effect. The procedure, abridged: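 Enzyme and proluciferin substrate are mixed with test chemicals for 10 min, then NADPH regeneration system drives turnover for 1 h at room temperature. A detection reagent halts the reaction; luminescence after 20 min gives relative activity.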
Sequence of Cytochrome P450 3A4 (Homo sapiens) (P08684 whole entry, looked up): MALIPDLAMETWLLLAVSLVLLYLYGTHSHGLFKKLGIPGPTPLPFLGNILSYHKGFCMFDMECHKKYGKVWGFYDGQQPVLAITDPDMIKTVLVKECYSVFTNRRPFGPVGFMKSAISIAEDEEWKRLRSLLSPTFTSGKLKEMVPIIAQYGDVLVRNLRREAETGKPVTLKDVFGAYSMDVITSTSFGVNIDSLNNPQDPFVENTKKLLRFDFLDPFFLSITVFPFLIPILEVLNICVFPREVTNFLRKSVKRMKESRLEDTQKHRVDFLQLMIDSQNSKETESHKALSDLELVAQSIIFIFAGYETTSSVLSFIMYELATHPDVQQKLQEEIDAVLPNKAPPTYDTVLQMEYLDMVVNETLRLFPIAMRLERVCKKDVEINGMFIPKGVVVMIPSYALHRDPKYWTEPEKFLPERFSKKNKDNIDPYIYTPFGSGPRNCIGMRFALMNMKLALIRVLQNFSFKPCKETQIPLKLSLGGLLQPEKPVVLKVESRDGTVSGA

Test [19] is described as follows: Caspase-3/7 induction in CHO-K1 cells by small molecules, qHTS cell viability counter screen (AID 1346979). Further: on the % scale 0 is the no-effect control and ±100 the full control effect; nearly all actives have a fitted effect of over 35% in size. The procedure, abridged:
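Seeding: 1,500 CHO-K1 cells/well. Rest: 5hr, 37C. Treatment: compounds in DMSO, 16hr. Read: CellTiter-Fluor, 1hr, fluorescence.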

Sequence of Cytochrome P450 2C19 (Homo sapiens) (P33261 whole entry, looked up): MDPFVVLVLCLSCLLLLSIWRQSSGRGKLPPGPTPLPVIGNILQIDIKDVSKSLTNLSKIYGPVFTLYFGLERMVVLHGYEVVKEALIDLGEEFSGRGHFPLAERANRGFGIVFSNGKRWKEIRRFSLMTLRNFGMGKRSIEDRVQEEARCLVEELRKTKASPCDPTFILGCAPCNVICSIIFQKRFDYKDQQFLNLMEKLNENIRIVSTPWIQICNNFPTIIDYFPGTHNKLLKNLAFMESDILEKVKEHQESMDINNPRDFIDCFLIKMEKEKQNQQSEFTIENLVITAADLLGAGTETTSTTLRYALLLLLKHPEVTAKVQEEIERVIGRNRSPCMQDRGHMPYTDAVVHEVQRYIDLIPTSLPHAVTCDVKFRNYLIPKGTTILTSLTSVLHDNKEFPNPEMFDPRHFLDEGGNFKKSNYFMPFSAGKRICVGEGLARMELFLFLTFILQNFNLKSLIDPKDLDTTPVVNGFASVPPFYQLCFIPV
Sequence of Cytochrome P450 1A2 (Homo sapiens) (P05177 whole entry, looked up): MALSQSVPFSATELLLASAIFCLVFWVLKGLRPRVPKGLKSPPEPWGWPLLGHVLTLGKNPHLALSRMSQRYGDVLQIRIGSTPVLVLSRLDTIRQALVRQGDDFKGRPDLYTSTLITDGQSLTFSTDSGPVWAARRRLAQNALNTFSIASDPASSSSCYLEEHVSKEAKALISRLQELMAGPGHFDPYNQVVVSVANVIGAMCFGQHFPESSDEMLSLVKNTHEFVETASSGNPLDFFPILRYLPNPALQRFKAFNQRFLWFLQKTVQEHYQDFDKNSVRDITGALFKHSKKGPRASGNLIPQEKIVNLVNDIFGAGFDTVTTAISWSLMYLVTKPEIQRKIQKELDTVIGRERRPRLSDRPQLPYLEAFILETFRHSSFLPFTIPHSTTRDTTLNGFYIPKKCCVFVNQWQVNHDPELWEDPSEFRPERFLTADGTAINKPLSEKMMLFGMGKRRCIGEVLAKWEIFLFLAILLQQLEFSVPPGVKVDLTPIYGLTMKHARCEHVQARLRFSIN
Sequence of Cytochrome P450 2D6 (Homo sapiens) (P10635 whole entry, looked up): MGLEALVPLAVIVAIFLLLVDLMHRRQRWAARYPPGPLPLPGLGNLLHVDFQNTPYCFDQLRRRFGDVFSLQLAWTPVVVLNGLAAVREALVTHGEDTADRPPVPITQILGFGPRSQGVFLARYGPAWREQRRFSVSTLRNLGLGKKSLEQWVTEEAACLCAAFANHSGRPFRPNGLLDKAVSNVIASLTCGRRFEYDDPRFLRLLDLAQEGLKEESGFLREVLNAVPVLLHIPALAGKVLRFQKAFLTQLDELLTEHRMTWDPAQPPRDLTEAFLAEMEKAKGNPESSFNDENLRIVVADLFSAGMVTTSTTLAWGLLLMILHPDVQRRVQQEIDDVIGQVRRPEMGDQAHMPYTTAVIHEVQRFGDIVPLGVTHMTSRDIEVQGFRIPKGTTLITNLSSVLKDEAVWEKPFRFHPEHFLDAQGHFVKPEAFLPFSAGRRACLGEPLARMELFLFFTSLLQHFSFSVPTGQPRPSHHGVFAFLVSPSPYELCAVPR

For the compound `N#CC(c1ccccc1)c1ccccc1`, the Potency result in test [1], in test [2], in test [3], in [4], in [5] and in test [6] was “inactive” throughout. For the same compound, the Potency result in [7], in test [8], in [9], in test [10] and in [13] was “inactive” throughout. Further, the Potency in test [11] is 4.48 µM (active) and 5.03 µM (active); in test [12] it was 22.4 µM (active) and 35.6 µM (active).

As for `c1ccc2c(c1)Nc1ccccc1S2`, the Potency result in test [1], in [2], in [3], in [4], in test [6] and in test [7] was “inactive” throughout. The Potency entry in test [8], in test [9], in test [10], in test [12] and in test [13] was “inactive” in each case. Also, the Potency is 27.3 µM (active) in test [5]; 0.708 µM (active) in test [15]; 2.24 µM (active) and 8.71 µM (active) in test [11]; 731 nM (active) and 645 nM (active) in [17]. Further, the max activation in test [14] was -0.408%. Moreover, the result in test [16] was inactive.

`Nc1ncn[nH]1`: the Potency entry in test [1], in [2], in test [3], in [4], in test [5] and in test [6] was “inactive” each time. Moreover, the Potency result in [7], in [8], in test [9], in test [10], in test [11] and in test [12] was “inactive” each time. The Potency entry in test [17], in test [13] and in test [18] was “inactive” each time.

For `CCN(CC)C(=O)C(C)Oc1cccc2ccccc12` (centres undefined), the Potency entry in test [1], in test [2], in [3], in test [4], in test [6] and in [7] was “inactive” each time. Further, the Potency entry in test [8], in test [9], in test [10] and in [13] was “inactive” in each case. The Potency was 7.76 µM (active) and 864 nM (active) in test [5]; 1.01 µM (active) and 633 nM (active) in test [11]; 11.4 µM (active) and 35.6 µM (active) in [12]; 14.3 µM (active) and 28.3 µM (active) in test [17]; 6.33 µM (active) in [18].

`CC1(C)Cc2cccc(O)c2O1`: the Potency entry in [1], in test [2], in [3], in [4], in [5] and in [6] was “inactive” each time. The Potency result in test [7], in [8], in test [9], in [10], in test [11] and in [12] was “inactive” throughout. In addition, the Potency result in [13] was “inactive”.

Turning to `CC(C)=CC1C(C(=O)OCN2C(=O)C3=C(CCCC3)C2=O)C1(C)C` (centres undefined), the Potency result in test [2], in [19], in test [3], in [4], in test [6] and in test [7] was “inactive” each time. For the same compound, the Potency result in test [8], in test [9] and in [17] was “inactive” in each case. Besides, the Potency in [5] was 61.1 µM (active) and 29.8 µM (active); in test [15] it was 12.6 µM (active); in test [10], 22.4 µM (active) and 15.5 µM (active); in [11], 8.94 µM (active) and 3.89 µM (active); in test [12], 35.6 µM (active) and 27.5 µM (active); in [13] it was 38.9 µM (active). The max activation in [14] is -0.665%.
